High-throughput results deposited in PubChem BioAssay by National Center for Advancing Translational Sciences (NCATS).
HCMV inh = qHTS Assay for inhibitors of the human cytomegalovirus (HCMV); AID 1259415, 2018; activity change, negative = inhibition, % at 57.5 µM; actives 4.5% (n = 410,000); HFF cells, HCMV-luciferase reporter, 72 h; hits give low values; in the data active = activity change below about -60%; inconclusive = no clear call, values can overlap the other calls; inactive = above about -39%; also: % is scaled to controls: 0 for no effect and ±100 for the full control effect
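Inhibition of viral replication was scored as loss of reporter luminescence in HFFs infected with HCMV-luciferase (MOI 1 PFU/cell) for 72 h; compounds tested at 2 doses, normalized to buffer and Salinomycin controls.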
LASV entry inh = qHTS for Inhibitors of binding or entry into cells for Lassa Virus | AID 540256, 2011 | actives 1.2% (n = 300,000) | Potency, µM (highest dose often 37.9 µM), for the others: at the top dose activity change, negative = inhibition, most hits filed as inhibitors | Lassa virus pseudotype entry inhibition, cell reporter; calls by dose curve; tested in HEK293 cells; also: potency is read from the fitted curve at half-maximal effect; % is scaled to controls: 0 for no effect and ±100 for the full control effect; nearly all actives have a fitted effect of over 50% in size
SARS PLpro yeast = qHTS of Yeast-based Assay for SARS-CoV PLP; S. cerevisiae expressing SARS-CoV PLpro, growth rescue; Potency, µM (highest dose often 32.9 µM), for inactives: at the highest dose activity, positive = growth rescue, usual class: activators; actives 0.19% (n = 330,000); AID 485353, 2010; calls by dose curve; also: potency is read from the fitted curve at half-maximal effect; 0% is about no effect; nearly all actives have a fitted effect of over 55% in size
MARV entry inh = qHTS for inhibitors of binding or entry into cells for Marburg Virus; Marburg virus pseudotyped entry inhibition, cell reporter; Potency, µM (highest dose often 37.8 µM), without a hit: at the highest dose activity change, negative = inhibition, hits mostly inhibitors; actives 1.8% (n = 300,000); AID 540276, 2011; calls by dose curve; tested in HEK293 cells; also: potency is read from the fitted curve at half-maximal effect; % is scaled to controls: 0 for no effect and ±100 for the full control effect
FMDV antiviral = High Throughput Screening for Foot and Mouth Disease Virus Antivirals; actives 1.2% (n = 410,000); Potency, µM (series often up to 57.9 µM), inactives show top-dose activity change, negative = inhibition, hits mostly inhibitors; AID 1159524, 2015; FMDV antiviral cell-based qHTS; calls by dose curve; tested in HEK293T cells; also: read-out not given here; potency is read from the fitted curve at half-maximal effect; % is scaled to controls: 0 for no effect and ±100 for the full control effect; nearly all actives have a fitted effect of over 45% in size
HCV inh = qHTS Assay for Inhibitors of Hepatitis C Virus (HCV); Huh7.5.1 HCVcc-Cre infection, luciferase reporter, 44 h; Potency, µM (highest dose often 41.8 µM), for the others: at the highest dose activity change, negative = inhibition, hits mostly inhibitors; actives 3.4% (n = 340,000); active = well fitted inhibition curve with a large enough effect; inconclusive = small, poorly fitted or top-dose-only effect, or another doubt; inactive = no such curve, though single readings can be large or run the other way; also: potency is read from the fitted curve at half-maximal effect; % is scaled to controls: 0 for no effect and ±100 for the full control effect
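A cell-based infection assay in which seeded cells (1,000 per well) receive test compound after 4 h, are inoculated with HCVcc-Cre at approximately 0.5 moi, and are incubated 44 h before luminescence detection.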
* hit, by the source's call; ? = inconclusive; nt = not tested or not shown; ! = not active in a repeat; [ ] = dose if it differs, or a comment. An excerpt weighted towards active compounds, which were near 8% of everything screened.

SMILES	HCMV inh	LASV entry inh	SARS PLpro yeast	MARV entry inh	FMDV antiviral	HCV inh
COC(=O)[C@@]1(C=C2c3ccc(F)cc3[C@@H](OC)[C@@H]2C)[C@@H]2CC=C[C@@H]21	nt	nt	nt	0%[14.2 µM]	nt	nt
CC(=O)Nc1ccc(S(=O)(=O)N2CCC(Oc3ccc(-n4cnnn4)cc3)CC2)cc1	-89*!	?	1%	?	?	-6%
COc1ccccc1NC(=S)N(Cc1ccco1)Cc1cc2cc(C)c(C)cc2[nH]c1=O	-62*	?	-2%	?	-16%	?
Cc1nc(C)c(-c2ccc(SCC(=O)Nc3cccc(Cl)c3)nn2)s1	7	-1%[46.1 µM]	2%	1%[46.1 µM]	?	10µM*
O=S(=O)(c1ccc(F)cc1)N1CCN=C1SCc1cccnc1	-67*	nt	4%	nt	-5%	6%
Cc1ccc(S(=O)(=O)N2CCCc3cc(NC(=O)c4cccc(Cl)c4)ccc32)cc1	-4	-7%[46.1 µM]	nt	nt	3%	nt
O=C(/C=C/c1ccc(S(=O)(=O)N2CCOCC2)cc1)N1CCN(c2ccccc2)CC1	?	nt	0%	nt	32µM*	2µM*
CCCn1c(N2CCN(Cc3ccc(Cl)cc3)CC2)nc2ccccc21	-14	nt	-2%	nt	-28%	13µM*
CCOC(=O)c1ccccc1NC(=O)Cn1cc(C(=O)c2cccc(OC)c2)c(=O)c2ccc(C)nc21	8	-15%[46.1 µM]	nt	nt	-3%	nt
CCc1ccccc1NC(=O)CCc1nc(-c2cccs2)no1	1	7%	-3%	-1%	20%	-1%
CC(C)(C)c1ccc(CN2C3=NCCCN3c3ccccc32)cc1	-85*	?	-4%	2.6µM*	?	32µM*
Cc1nc2sc(C)c(C)n2c(=O)c1S(=O)(=O)N1CCN(c2ccccc2F)CC1	-8	8%[46.1 µM]	nt	nt	-1%	nt
CN(C)CCN1C(=O)c2cccc3cc([N+](=O)[O-])cc(c23)C1=O	-98*	0.45µM*	nt	0.32µM*	-22%	?
COc1ccc2c(c1)C(n1c(C)ccc1C)C(=O)N2Cc1ccc(C(F)(F)F)cc1 (centres undefined)	14	nt	nt	nt	nt	nt
C#Cc1ccc([C@H]2C=C(C(=O)N3CCN(Cc4ccccc4)CC3)O[C@@H](OCc3ccc(CO)cc3)C2)cc1	-76*	nt	-1%	nt	-28%	?
CCOc1ccc(-c2nc3c(c(SCC(=O)N4CCCCC4)n2)Cc2cc(C)ccc2O3)cc1	29	-5%[46.1 µM]	nt	6%[46.1 µM]	10%	nt
CCN(Cc1ccccc1)S(=O)(=O)c1ccc(C(=O)N(CCCN(C)C)c2nc3cc(C)cc(C)c3s2)cc1	-37	?	-7%	10µM*	-22%	10µM*
COC(=O)[C@H]1[C@H](CO)[C@H]2Cn3c(ccc(Br)c3=O)[C@@H]1N2S(=O)(=O)c1cn(C)cn1	-10	nt	nt	nt	nt	nt
CCOCCCNC(=O)Nc1cc(C(=O)NCc2ccc(C(C)C)cc2)ccc1N1CCCC1	-6	?	nt	nt	-11%	nt
CC(C)=CCC1=C(O)[C@](O)(CC=C(C)C)C(=O)C(C(=O)CC(C)C)=C1O	nt	nt	nt	nt	-9%	nt
c1ccc(-c2oc3ncnc(NCCCn4ccnc4)c3c2-c2ccccc2)cc1	nt	-30%	-2%	?	?	11µM*
COc1cc(NC(=O)Cn2ncc3c([nH]c4ccc(C)cc43)c2=O)cc(OC)c1OC	-5	16%[46.1 µM]	nt	nt	-8%	nt
O=C(CSc1nnnn1C1CC2CCC1C2)Nc1ccnc2ccccc12 (centres undefined)	-76*	?	-22%	?	40µM*	-15%
Cc1cc2c(s1)c(C#N)c(C(=O)NCc1ccccc1F)n2C	nt	nt	0%	nt	nt	nt
COC(=O)c1c(C)nc2ccccc2c1-c1ccccc1	-1	14%	1%	6%	0%	?
SMILES	HCMV inh	LASV entry inh	SARS PLpro yeast	MARV entry inh	FMDV antiviral	HCV inh
COc1cc(C=O)c(Br)cc1OCc1ccc(C)cc1	6	6%	-28%	?	nt	-21%
CC(C)(C)c1ccc(C(=O)NC(=S)Nc2nc3c(s2)CCCC3)cc1	-76*	?	12%	1.3µM*	?	?
N#Cc1c(NC(=O)CSc2nc(N)cc(=O)[nH]2)sc2c1CCCCCC2	?	-4%	8%	?	nt	?
CCOc1ccc(NC(=O)CSc2oc(-c3ccco3)nc2S(=O)(=O)c2ccc(Cl)cc2)cc1	9	0%[46.1 µM]	nt	7%[46.1 µM]	?	nt
O=C(Nc1cccnc1)c1ccc(N2CCCC2)c([N+](=O)[O-])c1	4	12%	1%	22%[46.1 µM]	44%	11µM*
CCCCn1c(SCC(=O)c2ccc3c(c2)OCCO3)nnc1-c1ccoc1C	15	-29%	-7%	11µM*	-18%	3%
O=C(C1CCCCC1)N1C[C@H](n2cc(-c3ccc(F)cc3)nn2)[C@@H](O)C[C@@H]1c1ccccc1	-34	nt	nt	nt	-6%	nt
CC[C@H](CO)NC(=O)[C@H]1C=C2c3cccc4[nH]cc(c34)C[C@H]2N(C)C1	nt	nt	nt	-42%	nt	nt
COc1ccc(-c2nc3ccccc3n3c(-c4ccccc4)c4c(=O)n(C)c(=O)n(C)c4c23)cc1OC	25	-12%[46.1 µM]	nt	3%[46.1 µM]	-1%	nt
COc1ccc(CCNCc2ccc(OCc3ccccc3)cc2)cc1	-89*	?	-5%	?	12%	-9%
c1ccc(OCCCc2nc(-c3ccccn3)no2)cc1	-106*	3%	-8%	-9%	4%	-7%
CCc1ccc(OC(=O)Cc2ccc(OC)c(S(=O)(=O)N3CCOCC3)c2)cc1	-98*	nt	-2%	nt	-4%	10%
CC(C)c1ccc(S(=O)(=O)N2CCC(n3c(C(F)(F)F)nc4cccnc43)CC2)cc1	1	-6%[46.1 µM]	nt	nt	-11%	nt
O=C(C1=C[C@H](c2ccc(C(F)(F)F)cc2)C[C@H](OCc2ccc(CO)cc2)O1)N1CCN(Cc2ccc3c(c2)OCO3)CC1	-18	nt	-2%	nt	?	10µM*
CC(C)c1ccccc1NC(=O)CN1C(=O)c2cccc3cccc1c23	-2	6%[46.1 µM]	nt	?	-26%	nt
COc1c2c(c(C(=O)/C=C/C(C)=C/c3ccccc3)c3c1OCO3)CCN(C)C2	nt	nt	nt	nt	-15%	nt
COc1ccc(NC(=O)c2cc(OC)c(OC)c(OC)c2)cc1S(=O)(=O)N1CCCCC1	122	?	-2%	-17%[46.1 µM]	?	?
CC12Nc3ccccc3C(=O)N1Cc1cnnn1-c1cc3c(cc12)OCO3 (centres undefined)	-3	nt	nt	nt	nt	nt
